This passage reports Potency, outcome and activity change, negative = cytotoxicity results from PubChem BioAssay (NCATS).

SMILES strings stand for the structures. Records with an inconclusive call do not appear. Values without a mark were called inactive. The source made the active and inactive calls. Unless noted, calls follow the shape of the full dose curve.

The nature of test [1]: Primary qHTS for inhibitors of SARS-S pseudo-typed particle cell entry (AID 1479145). Also: nearly all actives have a fitted effect of over 45% in size. Also: potency is read from the fitted curve at half-maximal effect. The settings on record: SARS-S pseudotyped particle cell entry, luciferase reporter; series mostly up to 57.1 µM. (In general: qHTS replaces the single test concentration by a dilution series.)
Test [2] is described as follows: Primary qHTS for Huh7 cytotoxicity: counterscreen for inhibitors of MERS-S pseudotyped particle cell entry (AID 1479147). As to activity change, negative = cytotoxicity: % is scaled to controls: 0 for no effect and ±100 for the full control effect. The note with it: cell viability read-out; series mostly up to 57.1 µM.
Test [3] can be described thus: Primary qHTS for inhibitors of MERS-S pseudo-typed particle cell entry (AID 1479149). Also: nearly all actives have a fitted effect of over 60% in size. The settings on record: MERS-S pseudotyped particle entry, luciferase; series mostly up to 57.1 µM.
A short description of test [4]: Primary qHTS for Vero E6 cytotoxicity: counterscreen for inhibitors of SARS-S pseudo-typed particle cell entry (AID 1479150). As to activity change, negative = cytotoxicity: % is scaled to controls: 0 for no effect and ±100 for the full control effect. The note with it: cell viability; series mostly up to 57.1 µM.
The target of test [5] is Protein phosphatase 1D (Homo sapiens) (UniProt O15297). Briefly: RapidFire Mass Spectrometry qHTS Assay for Modulators of WT P53-Induced Phosphatase 1 (WIP1) (AID 1347424; active = well fitted curve in the direction sought with a large enough effect; an effect the other way counts as inactive or inconclusive;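 also: amount of dephosphorylated VEPPL-S-QETFS peptide product formed by WIP1; plate controls were DMSO wells for no effect and GSK830371 inhibitor control at 10 µM for full effect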). The note with it: WIP1 dephosphorylation of phosphopeptide, RapidFire MS; series mostly up to 63 µM. In short, it runs like this:
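WIP1 (10 nM final) was preincubated 1 h at room temperature with compounds in Tris-HCl pH 7.5, 30 mM MgCl2, TCEP, EGTA, BSA; 2 uM VEPPL-pS-QETFS phosphopeptide was added for 5 min, quenched with formic acid, and dephosphorylated product quantified by RapidFire MS.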

Test [6] shares this target. Put plainly: Rhodamine-PBP qHTS Assay for Modulators of WT P53-Induced Phosphatase 1 (WIP1) (AID 1347425; active = well fitted curve in the direction sought with a large enough effect; an effect the other way counts as inactive or inconclusive; also: % of control where 0% means no effect). The settings on record: recombinant WIP1, Rhodamine-PBP phosphate fluorescence, real-time; series mostly up to 57.5 µM. A digest of the protocol:
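The read-out is the change in Rhodamine-PBP fluorescence (f1 - f0, ex 525/em 598 nm) as Pi is released, read each minute for 11 min. Final reaction: 5 nM WIP1, 10 uM phosphopeptide VEPPL-pS-QETFS, 10 uM Rh-PBP, 50 mM Tris-HCl pH 7.5, 30 mM MgCl2. Compound was preincubated with enzyme for 1 hour at room temperature.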

A short description of test [7]: Primary qHTS for inhibitors of La Crosse Virus (LACV) - induced cell death in SH-SY5Y cells (AID 1508616; active = well fitted curve in the direction sought with a large enough effect; an effect the other way counts as inactive or inconclusive;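 also: top concentration of the series differs between compounds; 0% = infected DMSO wells and 100% = uninfected DMSO wells; higher means more rescue of cells from virus-induced death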). The note with it: SH-SY5Y LACV cytopathicity rescue, ATP luminescence, 6 d; series mostly up to 4.29 µM. A digest of the protocol: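 Protection against LACV-induced cell death is scored in SH-SY5Y cells exposed to compounds and virus (0.01 MOI) for 6 days. Data normalized to virus-infected DMSO wells and virus-free DMSO wells.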

For test [8], the target named is Calcium and integrin-binding protein 1 (Homo sapiens) (UniProt Q99828). Briefly: Primary qHTS for Identification of Calcium Integrin Binding Protein 1 (CIB1) Competitor (AID 1508620; active = well fitted curve in the direction sought with a large enough effect; an effect the other way counts as inactive or inconclusive;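 also: GST tagged CIB1 binding a fluorescein labelled alphaIIb integrin peptide tracer; top concentration of the series differs between compounds; % is scaled to controls: 0 for no effect and ±100 for the full control effect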). The note with it: CIB1-GST / FITC-alphaIIb peptide fluorescence polarization; series mostly up to 114 µM. A digest of the protocol: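 Fluorescence polarization competition: CIB1-GST (1 uM final) preincubated with compound 15 min at room temperature, then FITC-labeled alphaIIb peptide (100 nM final) added for another 15 min. Polarization read at Ex 480/Em 540.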
Calcium and integrin-binding protein 1 (Homo sapiens), sequence (Q99828 whole entry, looked up): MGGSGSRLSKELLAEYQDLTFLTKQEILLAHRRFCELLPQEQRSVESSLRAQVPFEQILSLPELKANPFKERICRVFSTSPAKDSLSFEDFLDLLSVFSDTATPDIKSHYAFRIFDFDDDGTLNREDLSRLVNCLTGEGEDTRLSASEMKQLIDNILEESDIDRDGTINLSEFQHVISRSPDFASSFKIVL

Test [9] in a line: qHTS to identify inhibitors of the type 1 interferon - major histocompatibility complex class I in skeletal muscle: primary screen against the NCATS Mechanism Interrogation Plate v5.0 (MIPE) Libary (AID 1347411; active = well fitted curve in the direction sought with a large enough effect; an effect the other way counts as inactive or inconclusive;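 also: plate controls were vehicle for no effect and reference inhibitor for full effect; nearly all actives have a fitted effect of over 65% in size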). The settings on record: iHSKM cells + IFN-b, HiBiT-tagged MHC-I luminescence, 24 h; series mostly up to 45.8 µM. A digest of the protocol:
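Luminescence from HiBiT-tagged endogenous HLA-B*08:01 served as the MHC class I read-out. CRISPR-engineered C25cl48 human myoblasts received 4.0 ng/ml IFN-beta plus compound for 24 hrs, with an 11-point, 1:3 series topping at 46 uM final.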

Test [10] in a line: qHTS to identify inhibitors of the type 1 interferon - major histocompatibility complex class I in skeletal muscle: primary screen against the NCATS Pharmaceutical Collection (AID 1347407; active = well fitted curve in the direction sought with a large enough effect; an effect the other way counts as inactive or inconclusive;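 also: luminescence of HiBiT knocked into endogenous HLA-B as interferon-induced MHC class I level; % is scaled to controls: 0 for no effect and ±100 for the full control effect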). The settings on record: human skeletal muscle cells, IFN-b-induced MHC-I HiBiT luminescence, 24 h; series mostly up to 45.9 µM. A digest of the protocol:
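A qHTS format is used: 8-point, 1:5 compound series with 46 uM top final concentration, applied alongside 4 ng/ml IFN-beta to HLA-B*08:01-HiBiT knock-in myoblasts. Luminescence is measured after 24 h treatment.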

Protein phosphatase 1D (Homo sapiens), sequence (O15297 whole entry, looked up): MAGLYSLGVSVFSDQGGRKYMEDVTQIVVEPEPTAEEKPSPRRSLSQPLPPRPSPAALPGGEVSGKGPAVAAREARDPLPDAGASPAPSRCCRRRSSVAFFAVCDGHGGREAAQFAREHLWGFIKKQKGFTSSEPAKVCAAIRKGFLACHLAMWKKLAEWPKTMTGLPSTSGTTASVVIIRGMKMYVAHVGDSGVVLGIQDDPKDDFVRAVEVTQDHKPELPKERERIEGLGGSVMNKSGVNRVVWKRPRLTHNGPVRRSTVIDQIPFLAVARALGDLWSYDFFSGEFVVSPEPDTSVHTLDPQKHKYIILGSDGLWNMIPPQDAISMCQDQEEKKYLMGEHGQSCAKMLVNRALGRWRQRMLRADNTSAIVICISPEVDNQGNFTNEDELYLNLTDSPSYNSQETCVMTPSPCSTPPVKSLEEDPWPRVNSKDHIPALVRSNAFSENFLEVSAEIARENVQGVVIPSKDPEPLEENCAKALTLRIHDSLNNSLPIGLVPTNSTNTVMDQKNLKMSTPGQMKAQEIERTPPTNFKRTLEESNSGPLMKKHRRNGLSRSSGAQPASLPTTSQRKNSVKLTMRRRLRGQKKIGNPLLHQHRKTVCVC

As to `c1ccc2sc(SSc3nc4ccccc4s3)nc2c1`, the Potency result in test [1], in [2], in [3] and in test [4] was “inactive” throughout.

Regarding `Cc1cnc(NC(=O)C2=C(O)c3ccccc3S(=O)(=O)N2C)s1`, the Potency entry in [1], in test [2] and in test [3] was “inactive” in each case.

Take `COCC(=O)Nc1c(I)c(C(=O)NCC(O)CO)c(I)c(C(=O)N(C)CC(O)CO)c1I` (centres undefined): the Potency entry in test [1], in test [2], in [3] and in [4] was “inactive” in each case.

Consider `NS(=O)(=O)c1cc2c(cc1Cl)NC(CC1CCCC1)NS2(=O)=O` (centres undefined), for which the Potency entry in test [1], in test [2], in test [3] and in [4] was “inactive” each time.

Regarding `CC(=O)Nc1ccc(OC(=O)c2ccccc2OC(C)=O)cc1`, the Potency result in [1], in [2], in [3] and in test [4] was “inactive” in each case.

In the case of `COP(=S)(OC)Oc1cc(Cl)c(Cl)cc1Cl`, the Potency entry in [5], in test [1], in test [2], in test [3], in test [4] and in [8] was “inactive” each time. For the same compound, the outcome in test [6] and in test [7] was inactive.

On to `CCN(CC)CCNC(=O)c1cc(S(C)(=O)=O)ccc1OC`, for which the Potency result in [1], in test [2], in [3] and in test [4] was “inactive” each time.

Consider `O=c1[nH]c(=O)n([C@H]2O[C@H](CO)[C@@H](O)[C@@H]2O)cc1/C=C\Br`, for which the Potency result in test [1], in test [2], in test [3] and in [4] was “inactive” each time.

For the compound `CCOC(=O)[C@H](CCc1ccccc1)N[C@H]1CCCN2CCC[C@@H](C(=O)O)N2C1=O`, the Potency entry in [1], in [2], in test [3] and in test [4] was “inactive” throughout.

Consider `CC(=O)O[C@@H]1CC2C3CCc4cc(OC(=O)c5ccccc5)ccc4C3CCC2(C)[C@H]1OC(C)=O` (some centres undefined), for which the Potency entry in test [1], in test [2], in test [3] and in test [4] was “inactive” in each case.

With `CC(=O)N(c1onc(C)c1C)S(=O)(=O)c1ccc(N)cc1`, the Potency entry in [1], in test [2], in test [3] and in test [4] was “inactive” in each case.

`CCOP(=S)(OCC)Oc1ccc2c(C)c(Cl)c(=O)oc2c1`: the outcome in test [6] and in [7] was inactive. Further, the Potency result in test [2], in test [3] and in test [4] was “inactive” in each case.

Consider `C[C@]12CC[C@@H]3c4ccc(OC(=O)N(CCCl)CCCl)cc4CC[C@H]3[C@@H]1CC[C@@H]2OP(=O)(O)O`, for which the Potency entry in [9], in [2], in test [3], in [4] and in test [8] was “inactive” throughout.

As for `CN1CC[C@]23c4c5ccc(O)c4O[C@H]2[C@@H](O)C=C[C@H]3[C@H]1C5`, the Potency result in test [5] and in [8] was “inactive” in each case. For the same compound, in test [6], the result was inactive.

On to `CC(C)=CCC/C(C)=C/CC/C(C)=C/CCC(=O)OC/C=C(\C)CCC=C(C)C`, for which the Potency result in test [1], in test [2] and in [3] was “inactive” throughout.

On to `CC(C)(C)c1ccc(O)cc1`, for which the Potency entry in [5], in [1] and in test [3] was “inactive” throughout. In addition, the result in test [6] and in [7] was inactive.

In the case of `CCCC(=O)OCOC(=O)C1=C(C)NC(C)=C(C(=O)OC)C1c1cccc(Cl)c1Cl` (centres undefined), the Potency result in test [1], in [2], in test [3] and in test [4] was “inactive” each time.

As for `CC1CCN(CCCC(=O)c2ccc(F)cc2)CC1`, the Potency result in [1], in test [2], in test [3] and in test [4] was “inactive” throughout.

Consider `COc1cccc2c1C(=O)c1c(O)c3c(c(O)c1C2=O)C[C@@](O)(C(=O)CO)C[C@@H]3O[C@H]1C[C@H](N)[C@@H](O)[C@H](C)O1`, for which the Potency in test [1] was 10 µM (active).

Turning to `Oc1cccc(O)c1`, the Potency result in test [1], in test [2], in [3] and in [4] was “inactive” in each case.

As to `C[C@@H](N)[C@@H](O)c1ccccc1`, the Potency entry in test [5], in test [1], in test [2], in test [3], in [4] and in [8] was “inactive” in each case. Further, the outcome in [6] and in [7] was inactive.

As for `CC[C@H](C)[C@H](N)C(=O)O`, the Potency result in test [1], in [2], in test [3] and in test [4] was “inactive” each time.

Take `CC(C)(O/N=C(\C(=O)N[C@@H]1C(=O)N2C(C(=O)[O-])=C(C[n+]3ccccc3)CS[C@H]12)c1csc(N)n1)C(=O)O`: the Potency result in [1], in test [2], in test [3] and in test [4] was “inactive” each time.

In the case of `CC(=O)SCC(CC(=O)c1ccc(C)cc1)C(=O)O` (centres undefined), the Potency result in [1], in test [2], in test [3] and in [4] was “inactive” each time.

With `CC(C)C[C@H](CN)CC(=O)O`, the Potency entry in [9] and in [8] was “inactive” throughout.

As to `NNC(=O)c1ccncc1`, the Potency entry in test [1], in test [2], in [3] and in [4] was “inactive” in each case.

For the compound `Nc1ccc(S(N)(=O)=O)cc1`, the Potency entry in test [1], in test [2], in test [3] and in test [4] was “inactive” throughout.

Regarding `Nc1ccn(C[C@@H](CO)OCP(=O)(O)O)c(=O)n1`, the outcome in test [1], in test [2] and in test [3] was “inactive [at 0.573 µM]” throughout. Besides, the activity change, negative = cytotoxicity in test [4] is -5.43% [at 0.573 µM].

`Cc1cc(NS(=O)(=O)c2ccc(N)cc2)no1`: the Potency entry in test [1], in test [2], in test [3] and in test [4] was “inactive” in each case.

In the case of `O=C1c2ccccc2C(=O)C1C(=O)C(c1ccccc1)c1ccccc1`, the Potency entry in test [10] and in test [8] was “inactive” in each case. Also, the compound was called inactive in test [7].

Take `OCCc1ccccc1`: the Potency result in test [1], in test [2], in [3] and in test [4] was “inactive” throughout.

`CC(C)(Oc1ccc(Cl)cc1)C(=O)OCCCOC(=O)C(C)(C)Oc1ccc(Cl)cc1`: the Potency result in [1], in test [2], in [3] and in test [4] was “inactive” throughout.

For the compound `Clc1cccc(C(c2ccc3nc[nH]c3c2)n2ccnc2)c1` (centres undefined), the Potency entry in test [1], in test [2], in test [3] and in [4] was “inactive” throughout.
